Molecules are shown by their SMILES. Inconclusive results are not listed. Activity calls are given as the source filed them. The calls were made as follows: active = hit-call score of the fitted dose curve at least 0.9, where 1 is the maximum; inconclusive = response in the unintended direction; inactive = score below 0.9.

The source of these data is PubChem BioAssay (EPA / NIEHS).

Sequence of rat Monoamine Oxidase, MAO-B, Peripheral (MAOBP), Maob (gene 25750) (P19643 whole entry, looked up): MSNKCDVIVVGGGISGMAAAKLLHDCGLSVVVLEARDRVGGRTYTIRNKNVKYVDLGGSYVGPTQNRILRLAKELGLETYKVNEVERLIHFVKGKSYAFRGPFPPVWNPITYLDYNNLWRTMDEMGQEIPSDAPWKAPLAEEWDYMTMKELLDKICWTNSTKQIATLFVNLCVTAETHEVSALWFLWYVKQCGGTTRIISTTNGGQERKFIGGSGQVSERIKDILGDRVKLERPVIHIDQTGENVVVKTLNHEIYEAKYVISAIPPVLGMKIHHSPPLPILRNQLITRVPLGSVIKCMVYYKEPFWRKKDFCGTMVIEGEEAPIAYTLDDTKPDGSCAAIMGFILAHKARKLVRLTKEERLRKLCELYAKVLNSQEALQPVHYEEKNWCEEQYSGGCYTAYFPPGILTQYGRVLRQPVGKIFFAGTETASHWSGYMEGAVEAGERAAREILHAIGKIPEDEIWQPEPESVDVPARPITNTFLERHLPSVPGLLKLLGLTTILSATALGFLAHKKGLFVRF

This assay deals with rat Monoamine Oxidase, MAO-B, Peripheral (MAOBP), Maob (gene 25750) (UniProt P19643). Kind of assay: NVS_ENZ_rMAOBP: NovaScreen (NVS) Enzymatic Assay for rat Monoamine Oxidase, MAO-B, Peripheral (MAOBP) (AID 2283242). How it is done:
NVS_ENZ_rMAOBP is a biochemical, single-readout assay that uses extracted gene-proteins from Rat brain in a tissue-based cell-free assay. Measurements were taken 1.17 hours after chemical dosing in a 96-well plate.NVS_ENZ_rMAOBP is one of one assay component(s) measured or calculated from the NVS_ENZ_rMAOBP assay. It is designed to make measurements of enzyme activity, a form of enzyme reporter, as detected with scintillation counting signals by Lysate-based radiodetection technology.Data from the assay component NVS_ENZ_rMAOBP was analyzed into 1 assay endpoint. This assay endpoint, NVS_ENZ_rMAOBP, was analyzed in the positive analysis fitting direction relative to DMSO as the negative control and baseline of activity. Using a type of enzyme reporter, loss-of-signal activity can be used to understand changes in the enzymatic activity as they relate to the gene Maob. Furthermore, this assay endpoint can be referred to as a primary readout, because this assay has produced multiple assay endpoints where this one serves a enzymatic activity function. To generalize the intended target to other relatable targets, this assay endpoint is annotated to the oxidoreductase intended target family, where the subfamily is monoamine oxidase.
Binding assays used specific radioligands (tritiated, iodinated) with non-radioactive competitive displacement ligands in agonist or antagonist protocols (as indicated) and various reference compounds and inhibitors to titrate specific binding to receptors and transporters. Most enzyme assays (CYPs, kinases, phosphatases, proteases, HDACs) used recombinant protein and specific substrates (fluorescence mostly, some colorimetric and radioactive) and inhibitors, followed by a biochemical separation of substrate and product. All assays for the biochemical HTS were initially run in duplicate at a single concentration (10 uM for CYP450 assays and 25 uM for all others). Assay-chemical combinations meeting a pre-defined threshold (e.g., 30% inhibition and other criteria defined below) were then run in singleton concentration-response format with maximum concentration of 20 uM for CYPs and 50 uM for all others. Each assay was run with positive and negative controls, and concurrent controls on every plate. The follow-up (secondary) screen tested active chemical-pairs in concentration series, as well as a few additional assays not tested in the primary screen, some selected negative inactives, and several cases re-run in the concentration series for confirmatory purposes.
For `Cc1cc(N=Nc2ccccc2C)ccc1N`, the outcome was inactive.
`Clc1ccc(Cl)c(Cl)c1`: the call was inactive.
For the compound `ClC1=C(Cl)[C@]2(Cl)[C@H]3[C@H]([C@@H]4C=C[C@H]3C4)[C@@]1(Cl)C2(Cl)Cl`, the call was inactive.
`CC(C)COC(=O)c1ccccc1C(=O)OCC(C)C`: the compound was called inactive.
With `CC(C)(O)c1cnn2c(-c3ccc(F)c(-c4c(F)cccc4C#N)c3)cnc2n1`, the compound was classed as inactive.
Still for that read-out and setting: the result for `Cn1cc(-c2ccccc2)c(=O)c(-c2cccc(C(F)(F)F)c2)c1` reads “inactive”.
For `CN(C)c1ccc(C(=O)c2ccc(N(C)C)cc2)cc1`, the AC50 (usually the midpoint of the concentration-response curve, whichever way the signal moves) was 18.6 µM (active).
Regarding `CO[C@@H]1[C@H](OC(=O)NC(=O)CCl)CC[C@]2(CO2)[C@H]1[C@@]1(C)O[C@@H]1CC=C(C)C`, the outcome was inactive.
With `[Cl-].[Cl-].[Hg+2]`, the AC50 is 9.04 µM (active).
With `CCOC(=O)[C@]1(c2ccccc2)Oc2ccccc2[C@@H]1N`, the AC50 is 2.44 µM (active).
In the case of `Nc1ccc(N=Nc2ccccc2)cc1`, the compound was classed as inactive.
For `Nc1cc(Cl)cc(C(=O)O)c1Cl`, the outcome was inactive.
